Measurements: PubChem BioAssay
Measured potencies and affinities stand elsewhere. Records with an inconclusive call do not appear. The source made the active and inactive calls. Unless noted, the rule behind the calls is not given here.

How the values were obtained:
[1] = cytotoxicity in PAX8-dependent RMG-1 cells, dose response, cell-based, cherry-pick (AID 687029;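 active = signal drop whose fitted half-maximal concentration is at most twice the top valid dose, in every test run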;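 note: cells exposed to compound for 96 hours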); conditions: RMG-1 viability, CellTiterGlo ATP luminescence, 96 h; series mostly up to 35 µM
[2] = cytotoxicity in IOSE-T80 ovarian epithelial cells, dose response, selectivity assay for PAX8 inhibitor project, cell-based, cherry-pick (AID 687032;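 active = fitted half-maximal concentration for viability loss no higher than twice the top valid dose, in every repeat run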;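 note: cells exposed to compound for 96 h before reading; 0% = neutral control wells and -100% = 2 µM mitoxantrone kill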); conditions: CellTiterGlo ATP luminescence, 96 h; series mostly up to 35 µM
[3] = non-specific cell cytotoxicity, dose response, cytotoxicity control for PAX8 inhibitor project, plate reader, dry powder samples (AID 743021); conditions: cell line, non-specific cytotoxicity counter-screen; series mostly up to 35 µM
[4] = inhibitors of CMV-promoter luciferase reporter, dose response, counter-screen for Pax8 inhibitor project, cell-based, HEK293, luminescence, dry powder (AID 743020;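 active = signal-lowering compounds whose fitted half-maximal concentration is at or below twice the top tested dose in every run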;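 note: HEK293 cells stably expressing the CMV luciferase reporter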); conditions: SteadyGlo luminescence, 24 h; series mostly up to 35 µM
[5] = cytotoxicity in OVCAR8 ovarian cancer cells, dose response, PAX8 project, cell-based, plate reader, dry powder samples (AID 743197); conditions: series mostly up to 35 µM
[6] = A2780 ovarian cancer cell cytotoxicity, dose response, cytotoxicity control, plate reader, dry powder samples (AID 743046); conditions: series mostly up to 35 µM;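 note: 0% = neutral control wells and -100% = cytotoxic reference compound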
[7] = IGROV1 ovarian cancer cell cytotoxicity, dose response, PAX8 inhibitor project, plate reader, dry powder samples (AID 743043); conditions: series mostly up to 35 µM;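 note: more negative means fewer viable cells or more cytotoxicity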
[8] = IOSE-T80 ovarian epithelial cell cytotoxicity, dose response, cytotoxicity control for PAX8 inhibitor project, plate reader, dry powder samples (AID 743045); conditions: IOSE-T80 ovarian epithelial cells; series mostly up to 35 µM;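 note: 0% = neutral control median and -100% = positive control median; more negative values mean more cell killing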
[9] = NIH:OVCAR-3 ovarian cancer cell cytotoxicity, dose response, PAX8 inhibitor project, plate reader, dry powder samples (AID 743044); conditions: NIH:OVCAR-3 ovarian cancer cell viability; max activity: at 35 µM, stronger effect = lower value unless noted; series mostly up to 50 µM

CC(=O)N1CCc2c(sc(NC(=O)c3ccc([N+](=O)[O-])o3)c2C#N)C1
inactive: outcome [1] | outcome [2] | outcome [3]

COc1cc(/C=N/NS(=O)(=O)c2ccc(C)cc2)ccc1OCc1cccc(C(=O)O)c1
inactive: outcome [1] | outcome [2] | outcome [3]

Cn1cc(C2=C(c3ccc(Cl)cc3Cl)C(=O)NC2=O)c2ccccc21
inactive: outcome [1] | outcome [2] | outcome [3]

CC(=NNC(=S)N1CCC1)c1ccccn1
inactive: outcome [1] | outcome [2] | outcome [3]

CCC(=O)OCCNc1cc(Sc2nccn2C)c2nonc2c1[N+](=O)[O-]
inactive: outcome [1] | outcome [2] | outcome [3]

CNC[C@@H](CC1CCCCC1)NC[C@H](CC(C)C)NCCc1cccc(C(F)(F)F)c1
inactive: outcome [1] | outcome [2] | outcome [3]

O=C(NCCN1C(=O)S/C(=C\c2ccc(OC(F)F)cc2)C1=O)c1cnccn1
inactive: outcome [1] | outcome [2] | outcome [3]

CC[C@@]1(O)C(=O)OCc2c1cc1n(c2=O)Cc2cc3c(N)cccc3nc2-1
inactive: outcome [1] | outcome [2] | outcome [3]

CC(=O)OC1CCC2(C)C(CCC3C4CC=C(C(C)=O)C4(C)OC(=O)CC32)C1 (stereo not given)
inactive: outcome [1] | outcome [2] | outcome [3]

N#C[C@H]1[C@@H](c2ccc(C#Cc3ccc(F)cc3)cc2)[C@H](CO)N1C(=O)Nc1ccc(F)cc1
inactive: outcome [1] | outcome [2] | outcome [4] | outcome [5]

Cc1ccc2nc(C)cc(Nc3ccc([N+](=O)[O-])cc3)c2c1
inactive: outcome [1] | outcome [2] | outcome [3]

O=c1c(Cl)c(Cl)cnn1Cc1nnc(-c2ccccc2Br)o1
inactive: outcome [1] | outcome [2] | outcome [3]

CC(C)C(=O)N1CCN(c2ccc(NC(=O)c3ccc([N+](=O)[O-])o3)cc2)CC1
inactive: outcome [1] | outcome [2] | outcome [3]

CCOc1ccc(CCN2C(=S)N([C@@H](Cc3ccc(O)cc3)CN3CCC[C@@H]3CN3C(=S)NC[C@@H]3CC(C)C)C[C@@H]2Cc2ccc(O)cc2)cc1
inactive: outcome [1] | outcome [2] | outcome [3]

C#CCN(C[C@@H]1[C@@H](OC(=O)Nc2cccs2)[C@@H](OC(=O)Nc2cccs2)Cn2c(=O)ccc(=O)n21)S(=O)(=O)c1ccc(C)cc1
inactive: outcome [1] | outcome [2] | outcome [3]

CN(C)CCNc1ccc(CO)c2sc3ccc(O)cc3c(=O)c12
inactive: outcome [1] | outcome [2] | outcome [3]

Oc1ccc(N=Nc2ccccc2C(F)(F)F)c2cccnc12
inactive: outcome [1] | outcome [2] | outcome [3]

COc1ccc(S(=O)(=O)N2CCCCN3[C@H](CO)[C@H](c4ccc(C#CC(C)C)cc4)[C@H]3C2)cc1
inactive: outcome [1] | outcome [2] | outcome [4] | outcome [6] | outcome [5]

Cn1nnnc1Sc1ncnc2scc(-c3cccc(F)c3)c12
inactive: outcome [1] | outcome [2] | outcome [3]

Cc1cccc(C2(c3cccc(C)c3)CC2C(=O)Nc2ccc([N+](=O)[O-])cc2O)c1 (stereo not given)
inactive: outcome [1] | outcome [2] | outcome [3]

CC(C)(C)C(=O)Nc1ccc(NC(=O)c2ccco2)nc1
inactive: outcome [1] | outcome [2] | outcome [3]

CC(=O)NC(c1ccc2ccccc2c1)c1ccc2cccnc2c1O (stereo not given)
inactive: outcome [1] | outcome [2] | outcome [3]

Cn1nnnc1Sc1ncnc2scc(-c3cccc4c3sc3ccccc34)c12
inactive: outcome [1] | outcome [2] | outcome [3]

Oc1ccc2ccccc2c1N=Nc1nccs1
inactive: outcome [1] | outcome [2] | outcome [3]

CC(=NNC(=S)N1CCN(C2CCCCCC2)CC1)c1ccccn1
inactive: outcome [1] | outcome [2] | outcome [3]

COc1cc(-c2cnc3c(NC=O)cc(-c4ccc(C)cc4)cn23)cc(OC)c1OC
inactive: outcome [1] | outcome [2] | outcome [3]

CS(=O)(=O)c1ncc(Cl)c(C(=O)Nc2ccc3ccccc3c2)n1
inactive: outcome [1] | outcome [2] | activity change, negative = cytotoxicity [3] 1.87% [at 8 µM]

C[C@H]1CCCCO[C@H](CN(C)C(=O)Nc2ccc(C(F)(F)F)cc2)[C@@H](C)CN([C@@H](C)CO)C(=O)c2cc(NS(=O)(=O)c3ccc(Cl)cc3)ccc2O1
inactive: outcome [1] | outcome [2] | outcome [3]

Oc1c(I)cc(I)c2cccnc12
inactive: outcome [1] | outcome [2] | outcome [3]

CN[C@H]1CCc2cc(OC)c(OC)c(OC)c2-c2ccc(OC)c(=O)cc21
inactive: outcome [1] | outcome [2] | outcome [3]

Cc1ccc(S(=O)(=O)N(C)C[C@@H]2Oc3ccc(NC(=O)Nc4ccc(C(F)(F)F)cc4)cc3CC(=O)N([C@H](C)CO)C[C@@H]2C)cc1
inactive: outcome [1] | outcome [2] | outcome [3]

CCOCCCNC(=O)c1ccc2c(c1)N=C(CC)c1cc(Br)ccc1S2
inactive: outcome [1] | outcome [2] | outcome [3]

CCOC(=O)c1cnn(CCOC(=O)c2cccc(F)c2)c1NC(=O)c1cccc(F)c1
inactive: outcome [1] | outcome [2] | outcome [3]

CCC1(O)C(=O)OCc2c1cc1n(c2=O)Cc2cc3c(N)cccc3nc2-1 (stereo not given)
inactive: outcome [1] | outcome [2] | outcome [3]

COc1ccc(OC)c(-c2nnc3n2N=C(c2ccc(OC)c(OC4CCOC4)c2)CS3)c1 (stereo not given)
inactive: outcome [1] | outcome [2] | outcome [3]

COc1cc(NC(=O)Cn2ncc(Cl)c(Cl)c2=O)c(C)cc1[N+](=O)[O-]
inactive: outcome [1] | outcome [2] | outcome [3]

COc1cc(/C=C2\COC/C(=C\c3cc(OC)c(OC)c(OC)c3)C2=O)cc(OC)c1OC
inactive: outcome [1] | outcome [2] | outcome [3]

Cc1cc(NC(=O)c2ccc([N+](=O)[O-])o2)ccc1NC(=O)c1ccco1
inactive: outcome [1] | outcome [2] | outcome [3]

N#Cc1c(N)n(C2OC(CO)C(O)C2O)c2ncnc(N)c12 (stereo not given)
inactive: outcome [1] | outcome [2] | outcome [3]

Cc1cc(-n2c(SCC(=O)NCCC3=CCCCC3)nc3n[nH]c(C)c3c2=N)ccc1Cl
inactive: outcome [1] | outcome [2] | outcome [3]

COc1ccccc1-n1cc([C@@H]2C[C@H]3CN(c4ccccc4)C(=O)[C@]34CCCN24)cn1
inactive: outcome [1] | outcome [2] | outcome [3]

NC(=O)c1ccsc1NC(=O)c1ccc([N+](=O)[O-])o1
inactive: outcome [1] | outcome [2] | outcome [3]

C[C@H]1CCCCO[C@H](CN(C)C(=O)Nc2ccc(C(F)(F)F)cc2)[C@@H](C)CN([C@@H](C)CO)C(=O)c2cc(NC(=O)Nc3ccc(F)cc3)ccc2O1
inactive: outcome [1] | outcome [2] | outcome [3] | outcome [7]

C#CCN(C[C@@H]1[C@@H](OC(=O)NCc2ccc(OC)c(OC)c2)[C@@H](OC(=O)NCc2ccc(OC)c(OC)c2)Cn2c(=O)ccc(=O)n21)S(=O)(=O)c1ccc(C)cc1
inactive: outcome [1] | outcome [2] | outcome [3]

COc1cc(/C=N/NS(=O)(=O)c2ccc(C)cc2)ccc1OCc1ccc(C(=O)O)cc1
inactive: outcome [1] | outcome [2] | outcome [3]

COc1ccccc1NS(=O)(=O)c1cccc(C(=O)N/N=C/c2ccc([N+](=O)[O-])o2)c1
inactive: outcome [1] | outcome [2] | outcome [3]

Cc1ccc(S(=O)(=O)Nc2ccc3c(c2)C(=O)N([C@H](C)CO)C[C@H](C)[C@@H](CN(C)Cc2ccc(C(F)(F)F)cc2)OCCCC[C@H](C)O3)cc1
inactive: outcome [1] | outcome [2] | outcome [3]

O=C(CCCN1C(=O)/C(=C\c2cccc(Br)c2)SC1=S)Nc1cccnc1
inactive: outcome [1] | outcome [2] | outcome [3]

Cc1cccc(C)c1NS(=O)(=O)c1ccc(-c2cnc(C3CC3)o2)cc1
inactive: outcome [1] | outcome [2] | outcome [3]

CC(=O)Nc1cc(-c2cccc(C(=O)NCCN(C)C)c2)cn2c(-c3cccc(C(F)(F)F)c3)cnc12
inactive: outcome [1] | outcome [2] | outcome [3]

CC(C)N1CCc2c(sc(NC(=O)c3ccc([N+](=O)[O-])o3)c2C(N)=O)C1
inactive: outcome [1] | outcome [2] | outcome [3]

CCS(=O)(=O)N1Cc2ccccc2CC1C(=O)Nc1nnc(SCc2c(Cl)cccc2Cl)s1 (stereo not given)
inactive: outcome [1] | outcome [2] | outcome [3]

C[C@@H]1CCCCO[C@@H](CN(C)CC2CCCCC2)[C@H](C)CN([C@H](C)CO)C(=O)c2cc(NS(=O)(=O)c3ccc(Cl)cc3)ccc2O1
inactive: outcome [1] | outcome [2] | outcome [3]

Cc1[nH]c2ccccc2c(=O)c1C(=O)/C=C/c1ccccc1
inactive: outcome [1] | outcome [2] | outcome [3]

Cc1ccc(C(=O)c2cc([N+](=O)[O-])ccc2N2CCCCC2)cc1
inactive: outcome [1] | outcome [2] | outcome [3]

COc1c(C=O)c2c(c(OC)c1OC)-c1ccc(OC)c(=O)cc1C(NC(C)=O)CC2 (stereo not given)
inactive: outcome [1] | outcome [2] | outcome [3]

COC(=O)c1ccccc1-c1c2ccc(=N)cc-2oc2cc(N)ccc12
inactive: outcome [1] | outcome [2] | outcome [3]

C=CC(=O)N=c1sc2ccccc2n1-c1ccccc1
inactive: outcome [1] | outcome [2] | outcome [3]

C[C@H](CO)N1C[C@H](C)[C@H](CN(C)Cc2ccc(C(F)(F)F)cc2)OCCCC[C@H](C)Oc2ccc(NC(=O)CCC(F)(F)F)cc2C1=O
inactive: outcome [1] | outcome [2] | outcome [3] | outcome [7] | outcome [8] | outcome [6]

C[C@@H]1CN([C@@H](C)CO)C(=O)c2cc(NC(=O)Nc3ccc(F)cc3)ccc2O[C@@H](C)CCCCO[C@@H]1CN(C)Cc1ccc(C(F)(F)F)cc1
inactive: outcome [1] | outcome [2] | outcome [3] | outcome [7] | outcome [8]

C[C@@H]1CN([C@H](C)CO)C(=O)c2cc(NC(=O)CCC(F)(F)F)ccc2O[C@@H](C)CCCCO[C@@H]1CN(C)Cc1ccc(C(F)(F)F)cc1
inactive: outcome [1] | outcome [2] | outcome [3] | outcome [7] | outcome [8]

CC(C)CC#Cc1ccc2c(c1)O[C@H](CN(C)Cc1ccc(F)cc1)[C@H](C)CN([C@H](C)CO)S2(=O)=O
inactive: outcome [1] | outcome [2] | outcome [3] | outcome [7] | max activity [9] 38.6% [at 2.1 µM, stronger effect = lower value] | outcome [8] | outcome [6]

CCCN(C)C[C@H]1OCCCC[C@@H](C)Oc2ccc(NC(=O)Nc3ccc(C(F)(F)F)cc3)cc2C(=O)N([C@H](C)CO)C[C@H]1C
inactive: outcome [1] | outcome [2] | outcome [3] | outcome [7] | max activity [9] 9.68% [at 1 µM, stronger effect = lower value] | outcome [8] | outcome [6] | outcome [5]

C[C@H]1CCCCO[C@@H](CN(C)Cc2ccc(C(F)(F)F)cc2)[C@@H](C)CN([C@@H](C)CO)C(=O)c2cc(NC(=O)Nc3ccc(F)cc3)ccc2O1
inactive: outcome [1] | outcome [2] | outcome [3] | outcome [7] | outcome [8] | outcome [6]
